According to PubChem BioAssay AID1159580 (chemical genetic matrix, 2015):
The whole screen tested about 5,500 compounds, of which about 2,000 (36%) were called active. Not shown: some 18% with an inconclusive outcome. No stated cut-off is given here; in the data, active means normalized growth mostly below about 0.91 (no sharp cut-off); inconclusive means no clear call, values can overlap the other calls; inactive means mostly above about 0.92. The list shows a part of the results.

Experiment: chemical genetic growth profiling, strain panel (AID 1159580);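 further: tested at 20 µM; growth read once vehicle control cultures reached saturation at 30 °C; 1 = growth at the plate median or of vehicle wells; lower values mean less growth of the strain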
Settings: S. cerevisiae deletion strains, growth OD

Measured: normalized growth

COc1c(Cl)ccc(Cl)c1C(=O)O
inactive: locus YAL013W, strain DEP1, hits give low values 1.01 | locus YAL021C, strain ccr4, hits give low values 0.972 | locus YAL026C, strain drs2, hits give low values 0.988 | locus YAL030W, strain snc1, hits give low values 0.984 | locus YBL061C, strain skt5, hits give low values 0.977 | locus YBR009C, strain hhf1, hits give low values 0.988 | locus YBR021W, strain FUR4, hits give low values 1.02 | locus YBR023C, strain chs3, hits give low values 0.995 | locus YBR171W, strain sec66, hits give low values 0.977 | locus YBR229C, strain ROT2, hits give low values 0.999 | locus YBR231C, strain swc5, hits give low values 0.968 | locus YBR279W, strain paf1, hits give low values 0.982 | locus YCL011C, strain gbp2, hits give low values 0.981 | locus YCL016C, strain dcc1, hits give low values 0.986 | locus YCL029C, strain bik1, hits give low values 1.02 | locus YCL061C, strain MRC1, hits give low values 0.985 | locus YCL069W, strain vba3, hits give low values 0.984 | locus YCR088W, strain abp1, hits give low values 0.978 | locus YDL005C, strain med2, hits give low values 0.975 | locus YDL035C, strain GPR1, hits give low values 1.02 | locus YDL040C, strain nat1, hits give low values 0.977 | locus YDL074C, strain BRE1, hits give low values 1.04 | locus YDL101C, strain DUN1, hits give low values 1.01 | locus YDL134C, strain PPH21, hits give low values 1.01 | locus YDL185W, strain tfp1, hits give low values 1.02 | locus YDL192W, strain arf1, hits give low values 1.02 | locus YDR001C, strain nth1, hits give low values 0.985 | locus YDR069C, strain doa4, hits give low values 0.976 | locus YDR101C, strain arx1, hits give low values 1.01 | locus YDR137W, strain rgp1, hits give low values 1.01 | locus YDR150W, strain NUM1, hits give low values 1 | locus YDR159W, strain sac3, hits give low values 0.972 | locus YDR162C, strain NBP2, hits give low values 1.01 | locus YDR195W, strain ref2 0.919 | locus YDR297W, strain sur2, hits give low values 0.993 | locus YDR318W, strain mcm21, hits give low values 1.02 | locus YDR334W, strain swr1, hits give low values 0.979 | locus YDR335W, strain msn5, hits give low values 0.985 | locus YDR388W, hits give low values 1.01 | locus YDR392W, strain spt3, hits give low values 0.999 | locus YDR502C, strain sam2, hits give low values 1.01 | locus YEL003W, strain gim4, hits give low values 0.985 | locus YEL037C, strain rad23, hits give low values 0.985 | locus YEL061C, strain CIN8 (second series), hits give low values 0.973 | locus YEL061C, strain CIN8, hits give low values 0.997 | locus YER015W, strain faa2, hits give low values 0.981 | locus YER016W, strain bim1, hits give low values 0.985 | locus YER110C, hits give low values 1.02 | locus YER111C, strain swi4, hits give low values 0.96 | locus YER155C, strain BEM2 (second series), hits give low values 0.982 | locus YER155C, strain BEM2, hits give low values 1.01 | locus YER167W, strain BCK2, hits give low values 1.02 | locus YFR010W, strain ubp6, hits give low values 0.983 | locus YGL078C, strain dbp3, hits give low values 1.01 | locus YGL086W, strain mad1, hits give low values 1.01 | locus YGL167C, strain pmr1, hits give low values 0.984 | locus YGL173C, strain kem1, hits give low values 0.982 | locus YGL227W, strain vid30, hits give low values 0.97 | locus YGL240W, strain doc1, hits give low values 0.961 | locus YGL248W, strain PDE1, hits give low values 1.01 | locus YGL253W, strain hxk2, hits give low values 0.993 | locus YGR078C, strain PAC10, hits give low values 1.01 | locus YGR135W, strain pre9, hits give low values 1.02 | locus YGR229C, strain SMI1, hits give low values 1.04 | locus YGR252W, strain gcn5, hits give low values 1.02 | locus YHR013C, strain ard1, hits give low values 0.957 | locus YHR027C, strain rpn1, hits give low values 0.995 | locus YHR030C, strain SLT2, hits give low values 1.01 | locus YHR079C, strain IRE1 (second series), hits give low values 1.01 | locus YHR094C, strain hxt1, hits give low values 1.01 | locus YHR129C, strain ARP1, hits give low values 1.01 | locus YHR142W, strain chs7, hits give low values 0.979 | locus YHR200W, strain rpn10, hits give low values 1 | locus YIL066C, strain RNR3, hits give low values 1.04 | locus YIL073C, strain SPO22, hits give low values 1.09 | locus YIL125W, strain kgd1, hits give low values 1.01 | locus YIR030C, strain dcg1, hits give low values 1.01 | locus YJL092W, strain hpr5, hits give low values 0.987 | locus YJL095W, strain BCK1 (second series), hits give low values 0.99 | locus YJL095W, strain BCK1, hits give low values 1.02 | locus YJL115W, strain asf1, hits give low values 0.976 | locus YJL129C, strain trk1, hits give low values 0.976 | locus YJL134W, strain LCB3, hits give low values 1.01 | locus YJL154C, strain vps35, hits give low values 0.992 | locus YJL164C, strain tpk1, hits give low values 0.987 | locus YJL166W, strain qcr8, hits give low values 0.997 | locus YJL168C, strain set2, hits give low values 1.01 | locus YJL187C, strain SWE1 (second series), hits give low values 1.01 | locus YJL187C, strain SWE1, hits give low values 0.99
